“And” between values parts separate entries of the source, which are not always exact repeats. Equal entries are not always repeated. Records with an inconclusive call do not appear. The source made the active and inactive calls. Unless noted, calls follow the shape of the dose curve; as a rule, active = well fitted curve in the direction sought with a large enough effect; inconclusive = small, poorly fitted or top-dose-only effect, or another doubt; inactive = no such curve, though single readings can be large; an effect the other way counts as inactive or inconclusive.
What was measured:
[1] = molecular target: D(1A) dopamine receptor (Homo sapiens) (UniProt P21728); assay: HTS Assay for Allosteric Agonists of the Human D1 Dopamine Receptor: Primary Screen for Potentiators (AID 488982); also: 0% is about no effect
Sequence of D(1A) dopamine receptor (Homo sapiens) (P21728 whole entry, looked up): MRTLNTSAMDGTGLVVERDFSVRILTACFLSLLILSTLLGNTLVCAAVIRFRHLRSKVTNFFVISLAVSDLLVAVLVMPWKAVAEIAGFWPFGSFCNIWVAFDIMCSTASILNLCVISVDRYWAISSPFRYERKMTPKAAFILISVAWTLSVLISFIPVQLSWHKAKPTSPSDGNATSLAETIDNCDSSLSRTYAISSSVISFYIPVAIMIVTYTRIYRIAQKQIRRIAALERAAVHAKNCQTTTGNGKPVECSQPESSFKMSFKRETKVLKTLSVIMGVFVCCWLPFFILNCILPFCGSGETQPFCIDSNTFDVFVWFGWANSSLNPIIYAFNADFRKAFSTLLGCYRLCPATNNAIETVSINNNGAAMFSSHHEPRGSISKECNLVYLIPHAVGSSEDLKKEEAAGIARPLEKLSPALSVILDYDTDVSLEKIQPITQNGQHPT
Outline: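 Tetracycline-induced HEK293 T-REx cells force-coupled to calcium signalling were incubated overnight at 30 C and dye-loaded at room temperature. Calcium flux over 180 s after compound addition flagged agonists; a further 180 s read after EC20 dopamine flagged potentiators.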

[2] = molecular target: D(1A) dopamine receptor (Homo sapiens) (UniProt P21728); assay: HTS Assay for Allosteric Agonists of the Human D1 Dopamine Receptor: Primary Screen for Antagonists (AID 488983);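 also: calcium flux response to an EC80 dopamine challenge measured with no-wash dye; % is scaled to controls: 0 for no effect and ±100 for the full control effect; nearly all actives have a fitted effect of over 65% in size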
Outline: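 Kinetic fluorescence at 1 cycle/sec tracked intracellular calcium in force-coupled, tetracycline-inducible HEK293 T-REx D1 cells. Loss of response to an EC80 dopamine dose, given 180 s after compound, marked antagonists.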

[3] = Validation screen for small molecules that induce genotoxicity in human embryonic kidney (HEK293T) cells expressing luciferase-tagged ELG1 (AID 493106); also: 0% is about no effect
Outline: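 Cells were dispensed at 2,000 per well, then 23 nL compound or DMSO was pinned in. After 16 hr at 37 °C and 5% CO2, ONE-Glo reagent was added. Luciferase activity was measured following 30 min at room temperature.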

[4] = molecular target: ATPase family AAA domain-containing protein 5 (Homo sapiens) (UniProt Q96QE3); assay: Validation screen for small molecules that inhibit ELG1-dependent DNA repair in human embryonic kidney (HEK293T) cells expressing luciferase-tagged ELG1 (AID 493107); also: nearly all actives have a fitted effect of over 70% in size; also: potency is read from the fitted curve at half-maximal effect
Sequence of ATPase family AAA domain-containing protein 5 (Homo sapiens) (Q96QE3 whole entry, looked up, the tested form may be a part): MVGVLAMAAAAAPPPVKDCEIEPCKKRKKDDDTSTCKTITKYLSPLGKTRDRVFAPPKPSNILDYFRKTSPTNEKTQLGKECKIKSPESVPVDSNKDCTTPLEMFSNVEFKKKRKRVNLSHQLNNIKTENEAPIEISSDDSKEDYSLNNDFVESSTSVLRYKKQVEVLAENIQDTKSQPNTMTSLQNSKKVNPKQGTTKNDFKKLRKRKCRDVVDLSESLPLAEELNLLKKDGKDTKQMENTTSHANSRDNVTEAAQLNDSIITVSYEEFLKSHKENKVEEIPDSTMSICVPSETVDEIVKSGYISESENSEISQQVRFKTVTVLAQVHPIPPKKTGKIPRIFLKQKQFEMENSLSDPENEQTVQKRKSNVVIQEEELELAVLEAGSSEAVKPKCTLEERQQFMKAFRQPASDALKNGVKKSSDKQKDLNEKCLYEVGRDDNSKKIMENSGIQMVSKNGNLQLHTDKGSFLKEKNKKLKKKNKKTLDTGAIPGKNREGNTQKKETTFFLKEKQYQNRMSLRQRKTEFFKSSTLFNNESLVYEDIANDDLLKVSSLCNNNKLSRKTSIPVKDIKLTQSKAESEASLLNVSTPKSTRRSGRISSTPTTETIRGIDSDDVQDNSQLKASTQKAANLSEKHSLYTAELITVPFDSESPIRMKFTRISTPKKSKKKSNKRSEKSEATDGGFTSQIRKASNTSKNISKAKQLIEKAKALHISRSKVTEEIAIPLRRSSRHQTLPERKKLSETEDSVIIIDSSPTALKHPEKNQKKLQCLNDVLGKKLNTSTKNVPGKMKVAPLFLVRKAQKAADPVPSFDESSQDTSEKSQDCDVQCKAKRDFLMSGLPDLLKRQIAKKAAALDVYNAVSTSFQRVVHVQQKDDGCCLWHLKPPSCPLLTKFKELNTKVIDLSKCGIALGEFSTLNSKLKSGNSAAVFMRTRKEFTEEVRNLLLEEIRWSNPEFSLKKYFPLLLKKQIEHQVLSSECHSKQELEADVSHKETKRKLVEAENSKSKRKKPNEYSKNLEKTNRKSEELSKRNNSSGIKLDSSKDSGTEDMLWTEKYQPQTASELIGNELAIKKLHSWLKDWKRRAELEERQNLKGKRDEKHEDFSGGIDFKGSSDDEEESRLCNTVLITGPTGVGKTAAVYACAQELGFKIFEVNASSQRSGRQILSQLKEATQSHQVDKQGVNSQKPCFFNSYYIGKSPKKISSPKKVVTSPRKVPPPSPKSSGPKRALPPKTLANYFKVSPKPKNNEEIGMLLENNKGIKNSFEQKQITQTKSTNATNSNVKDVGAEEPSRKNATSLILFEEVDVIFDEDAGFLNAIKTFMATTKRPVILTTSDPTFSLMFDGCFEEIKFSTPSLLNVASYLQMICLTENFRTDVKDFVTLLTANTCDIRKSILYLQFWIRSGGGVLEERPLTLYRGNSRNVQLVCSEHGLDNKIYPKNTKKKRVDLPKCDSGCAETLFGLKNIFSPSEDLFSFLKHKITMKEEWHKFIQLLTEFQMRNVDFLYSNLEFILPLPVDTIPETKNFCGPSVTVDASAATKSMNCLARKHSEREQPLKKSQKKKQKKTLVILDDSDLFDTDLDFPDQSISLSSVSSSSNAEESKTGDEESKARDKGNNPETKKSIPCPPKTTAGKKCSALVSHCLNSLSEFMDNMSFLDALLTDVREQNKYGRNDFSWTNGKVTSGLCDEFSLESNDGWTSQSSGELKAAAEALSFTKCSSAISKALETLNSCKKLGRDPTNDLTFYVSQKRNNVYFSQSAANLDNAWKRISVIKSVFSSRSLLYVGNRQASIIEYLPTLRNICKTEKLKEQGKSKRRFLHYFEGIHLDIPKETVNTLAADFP
Outline: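 Cells are dispensed in 1536-well format, then 5-fluorouridine and compound are pinned in. After a 16 hr incubation at 37 °C and 5% CO2, ONE-Glo is added and luciferase measured on a CCD imager.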

[5] = Nrf2 qHTS screen for inhibitors: Validation (AID 493153; active = well fitted inhibition curve with a large enough effect in the main read-out, with a control signal flat, not every such curve was filed as active); conditions: Potency: luciferase luminescence; viability change: measured here: cytotoxicity max response
Outline: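 A549 ARE_Fluc, 5% FBS OPTI-MEM; cpd titration, 18-24 h, 37°C/5% CO2. Read 1: CellTiter-Fluor (Ex 405/Em 525), cytotox. Read 2: luciferase lum, Nrf2 activity.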

[6] = qHTS for Inhibitors of Cell Surface uPA Generation: Validation Assay (AID 493164);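 also: RAW 264.7 macrophage cells exposed to compound for 18 h; 0% is about no effect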
Outline: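 ATP-Lite luminescence read-out: ATP remains high when uPA activity-dependent LF translocation into the cytoplasm is blocked. RAW 264.7 cells, 18 h compound exposure at 37 C; 7-point titration, 2.45 nM to 38.3 uM final.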

[7] = molecular target: Thyrotropin-releasing hormone receptor (Homo sapiens) (UniProt P34981); assay: qHTS for Small Molecule Agonists and Allosteric Enhancers of Human TRH Receptor: Validation Screen for Agonists (AID 493127;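 active = calcium activation more than 3 SD above the typical response in the agonist read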;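 also: intracellular calcium rise by fluo-8 fluorescence before TRH EC20 addition; 0% is about no effect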); conditions: TRH receptor agonist cell assay; at 2 µM; stronger effect = higher value
Sequence of Thyrotropin-releasing hormone receptor (Homo sapiens) (P34981 whole entry, looked up): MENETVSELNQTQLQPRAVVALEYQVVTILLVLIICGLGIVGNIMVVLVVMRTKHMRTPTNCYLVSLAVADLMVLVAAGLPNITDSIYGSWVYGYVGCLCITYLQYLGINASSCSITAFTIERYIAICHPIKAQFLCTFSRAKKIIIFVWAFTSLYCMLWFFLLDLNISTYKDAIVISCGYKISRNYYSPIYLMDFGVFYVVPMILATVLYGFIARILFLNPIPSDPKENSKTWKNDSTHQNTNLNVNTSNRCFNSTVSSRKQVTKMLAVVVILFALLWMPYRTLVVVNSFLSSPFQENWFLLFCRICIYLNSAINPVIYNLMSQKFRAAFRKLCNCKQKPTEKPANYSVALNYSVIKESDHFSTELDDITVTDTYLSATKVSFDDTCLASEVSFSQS
Outline: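 Compounds are added by online pintool to dye-loaded TRHR cells while fluorescence is recorded every second. A rise in calcium signal during the agonist read marks activation; a later 10 nM TRH addition (EC20) serves the separate enhancer mode.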

[8] = molecular target: Galactokinase (Homo sapiens) (UniProt P51570); assay: qHTS Validation Assay for Inhibitors of Human Galactokinase (GALK) (AID 493189); also: 0% is about no effect
Sequence of Galactokinase (Homo sapiens) (P51570 whole entry, looked up): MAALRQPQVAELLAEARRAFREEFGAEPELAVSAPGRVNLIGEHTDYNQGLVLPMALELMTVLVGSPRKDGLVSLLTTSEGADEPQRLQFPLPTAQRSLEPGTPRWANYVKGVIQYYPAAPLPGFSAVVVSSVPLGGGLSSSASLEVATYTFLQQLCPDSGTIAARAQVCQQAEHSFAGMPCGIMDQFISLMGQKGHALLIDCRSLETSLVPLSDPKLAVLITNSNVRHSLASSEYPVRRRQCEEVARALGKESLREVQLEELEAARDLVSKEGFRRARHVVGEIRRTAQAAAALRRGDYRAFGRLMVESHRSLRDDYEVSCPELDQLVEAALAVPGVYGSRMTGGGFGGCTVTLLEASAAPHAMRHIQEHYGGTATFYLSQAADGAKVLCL
Outline: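 GALK (5 nM) with 35 uM ATP and 100 uM galactose in HEPES pH 8.0 with MgCl2, NaCl, DTT and BSA. Reaction ran 1 h at room temperature. Residual ATP read by Kinase-Glo Plus luminescence.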

[9] = molecular target: ATP-dependent 6-phosphofructokinase (Trypanosoma brucei brucei) (UniProt O15648); assay: qHTS Assay to Find Inhibitors of T. brucei phosphofructokinase: hit validation (AID 492961);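 also: luminescence reports ADP formed as PFK phosphorylates fructose-6-phosphate with ATP; series mostly up to about 51 µM; % is scaled to controls: 0 for no effect and ±100 for the full control effect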
Sequence of ATP-dependent 6-phosphofructokinase (Trypanosoma brucei brucei) (O15648 whole entry, looked up): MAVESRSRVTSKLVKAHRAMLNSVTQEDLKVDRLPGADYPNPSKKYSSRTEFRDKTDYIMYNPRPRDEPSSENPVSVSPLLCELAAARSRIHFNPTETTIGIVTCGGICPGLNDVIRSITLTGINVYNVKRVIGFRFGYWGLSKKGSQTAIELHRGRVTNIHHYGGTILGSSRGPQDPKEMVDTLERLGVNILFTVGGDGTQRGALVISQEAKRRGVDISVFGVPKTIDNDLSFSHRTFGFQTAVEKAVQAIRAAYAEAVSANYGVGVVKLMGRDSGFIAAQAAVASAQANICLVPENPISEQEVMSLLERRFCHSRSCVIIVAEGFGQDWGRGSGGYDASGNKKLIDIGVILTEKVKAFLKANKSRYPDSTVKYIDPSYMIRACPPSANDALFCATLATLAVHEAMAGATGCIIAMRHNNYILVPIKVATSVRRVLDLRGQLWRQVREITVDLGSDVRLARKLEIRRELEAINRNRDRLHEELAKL
Outline: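 PFK 1.25 nM, F6P 0.5 mM, ATP 0.1 mM, MgCl2 5 mM, 0.1 M TEA pH 8.0, Tween20 0.01%, BSA 0.1%; 45 min RT. ADP-Glo two-step detection, luminescence. qHTS titration; curve fitting with curve-class categorization.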

Clc1ccc(N2CCN(Cc3cc4ccccn4n3)CC2)cc1
2.97%: viability change [5]
inactive: Potency [1] | Potency [2] | Potency [3] | Potency [4] | Potency [5] | outcome [6]

NCCCCCCCCCCN
inactive: Potency [1] | Potency [2] | Potency [3] | Potency [4] | activation [7] 0.938% | Potency [5] | outcome [6] | Potency [8]
-2.16%: viability change [5]

CN1C2CCC1CC(OC(=O)C(O)c1ccccc1)C2 (stereo not given)
inactive: Potency [1] | Potency [2] | Potency [3] | Potency [4] | Potency [5] | outcome [6] | Potency [8]
-17.3%: viability change [5]

OCC1O[C@H]([S-])[C@H](O)[C@@H](O)[C@@H]1O.[Au+] (stereo not given in full)
inactive: Potency [1] | Potency [2] | Potency [3] | Potency [4] | Potency [5] | outcome [6]
-19.1%: viability change [5]

C[N+]1(C)C2CC(OC(=O)[C@H](CO)c3ccccc3)CC1C1OC12 (stereo not given in full)
3.14% and -2.67%: viability change [5]
inactive: Potency [1] | Potency [2] | Potency [3] | Potency [4] | Potency [5] | outcome [6]

CO/S(=N\S(=O)(=O)c1ccc(Cl)cc1)c1ccc([N+](=O)[O-])cc1 (stereo not given)
inactive: Potency [1] | Potency [2] | Potency [3] | Potency [4] | Potency [5] | outcome [6]
-1.86%: viability change [5]

CCC1C(=O)OCC1Cc1cncn1C (stereo not given)
6.63% and 6.13%: viability change [5]
inactive: Potency [1] | Potency [2] | outcome [9] | Potency [3] | Potency [5] | outcome [6]

O=C(O)CNC(=O)C(CS)Cc1ccccc1 (stereo not given)
inactive: Potency [1] | Potency [2] | Potency [3] | Potency [4] | Potency [5] | outcome [6] | Potency [8]
2.31%: viability change [5]

Cn1ncc(S(=O)(=O)Cc2ccccc2)c(Br)c1=O
inactive: Potency [1] | Potency [2] | Potency [3] | Potency [4]

O=C(O)CCCC[C@@H]1CCSS1
inactive: Potency [1] | Potency [2] | Potency [3] | Potency [4] | activation [7] 0.438% | Potency [5] | outcome [6] | Potency [8]
5.5%: viability change [5]

NCCNC(=O)c1ncsc1-c1cccc(F)c1
inactive: Potency [1] | Potency [2] | Potency [3] | Potency [4] | activation [7] -2.38% | Potency [5] | outcome [6] | Potency [8]
1.7%: viability change [5]

NC(=S)NCCC[C@H](N)C(=O)O
2.08%: viability change [5]
inactive: Potency [1] | Potency [2] | Potency [3] | Potency [4] | Potency [5] | outcome [6]

COc1cc2c(CCNC(C)=O)c[nH]c2cc1Cl
2.33%: viability change [5]
inactive: Potency [1] | Potency [2] | Potency [3] | Potency [4] | activation [7] 0.375% | Potency [5] | outcome [6] | Potency [8]

CC(N)C(=O)OC(C)(C)Cc1ccc(Cl)cc1 (stereo not given)
inactive: Potency [1] | Potency [2] | Potency [3] | Potency [4] | Potency [5] | outcome [6]
7.67%: viability change [5]

O=C(O)c1cc([N+](=O)[O-])ccc1NCCCc1ccccc1
inactive: Potency [1] | Potency [2] | Potency [3] | Potency [4] | activation [7] 0% | outcome [6] | Potency [8]

Nc1ncnc2c1ncn2[C@@H]1O[C@H](COP(=O)(O)CP(=O)(O)OP(=O)(O)O)[C@@H](O)[C@H]1O
-5.53%: viability change [5]
inactive: Potency [1] | Potency [2] | Potency [3] | Potency [4] | Potency [5] | outcome [6]

OCC1O[C@H](O)C(Cl)C(O)C1O (stereo not given in full)
inactive: Potency [1] | Potency [2] | Potency [3] | Potency [4] | Potency [5] | outcome [6] | Potency [8]
4.21%: viability change [5]

Nc1nc(SCc2ccc([N+](=O)[O-])cc2)c2ncn([C@@H]3O[C@H](CO)[C@@H](O)[C@H]3O)c2n1
active: Potency [4] 146 nM
12.2%: viability change [5]
inactive: Potency [1] | Potency [2] | Potency [3] | Potency [5] | outcome [6]

CN(C)C(N)=NCCC[C@H](N)C(=O)O
inactive: Potency [1] | Potency [2] | Potency [3] | Potency [4] | Potency [5] | outcome [6] | Potency [8]
-5.79%: viability change [5]

O=C(O)CC1CCCc2ccccc2C1O (stereo not given)
inactive: Potency [1] | Potency [2] | Potency [3] | Potency [4] | activation [7] 0.625% | Potency [5] | outcome [6] | Potency [8]
2.15%: viability change [5]

COc1ccccc1CNCCCCCCNCCCCCCCCNCCCCCCNCc1ccccc1OC
inactive: Potency [1] | Potency [2] | Potency [3] | Potency [4] | activation [7] 0.938% | Potency [5] | outcome [6] | Potency [8]
-8.09%: viability change [5]

O=C(O)c1cc(=O)c2ccccc2[nH]1
inactive: Potency [1] | Potency [2] | Potency [3] | Potency [4] | Potency [5] | outcome [6] | Potency [8]
-7.12%: viability change [5]

CC(COc1ccc(/C=C/c2ccccc2)cc1)[N+](C)(C)C (stereo not given)
inactive: Potency [1] | Potency [2] | Potency [3] | Potency [4] | activation [7] 0.125% | outcome [6] | Potency [8]

Source: PubChem BioAssay (NCATS)
